Source: PubChem BioAssay AID1159580 (chemical genetic matrix, 2015)
The campaign covered roughly 5,500 compounds. About 2,000 (36%) were called active. Not shown: some 18% with an inconclusive outcome. No stated cut-off is given here; in the data, active means normalized growth mostly below about 0.91 (no sharp cut-off); inconclusive means no clear call, values can overlap the other calls; inactive means mostly above about 0.92. The list shows a part of the results.

Experiment: chemical genetic growth profiling, strain panel (AID 1159580);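 further: tested at 20 µM; growth read once vehicle control cultures reached saturation at 30 °C; 1 = growth at the plate median or of vehicle wells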
Details: growth OD

Measured: normalized growth

O=c1cc(-c2ccc(O)cc2)oc2cc(O[C@@H]3O[C@H](CO)[C@@H](O)[C@H](O)[C@H]3O)cc(O)c12
inactive: S. cerevisiae deletion strains, locus YJR075W, strain HOC1, stronger effect = lower value 0.993 | S. cerevisiae deletion strains, locus YKL009W, strain mrt4, stronger effect = lower value 0.936 | S. cerevisiae deletion strains, locus YKL068W, stronger effect = lower value 0.989 | S. cerevisiae deletion strains, locus YKL085W, strain MDH1 (second series), stronger effect = lower value 0.974 | S. cerevisiae deletion strains, locus YKL085W, strain MDH1, stronger effect = lower value 0.974 | S. cerevisiae deletion strains, locus YKL160W, strain elf1, stronger effect = lower value 0.985 | S. cerevisiae deletion strains, locus YKR001C, strain vps1, stronger effect = lower value 0.958 | S. cerevisiae deletion strains, locus YKR026C, strain gcn3, stronger effect = lower value 1.01 | S. cerevisiae deletion strains, locus YKR091W, strain srl3, stronger effect = lower value 1 | S. cerevisiae deletion strains, locus YLL001W, strain dnm1, stronger effect = lower value 1.01 | S. cerevisiae deletion strains, locus YLL026W, stronger effect = lower value 1.01 | S. cerevisiae deletion strains, locus YLL041C, strain sdh2, stronger effect = lower value 1 | S. cerevisiae deletion strains, locus YLR027C, strain aat2, stronger effect = lower value 0.997 | S. cerevisiae deletion strains, locus YLR039C, strain RIC1, stronger effect = lower value 0.996 | S. cerevisiae deletion strains, locus YLR058C, strain SHM2, stronger effect = lower value 0.989 | S. cerevisiae deletion strains, locus YLR102C, strain apc9, stronger effect = lower value 0.968 | S. cerevisiae deletion strains, locus YLR113W, strain HOG1, stronger effect = lower value 1.03 | S. cerevisiae deletion strains, locus YLR221C, strain rsa3, stronger effect = lower value 1.04 | S. cerevisiae deletion strains, locus YLR258W, strain gsy2, stronger effect = lower value 0.996 | S. cerevisiae deletion strains, locus YLR262C, strain YPT6 (second series), stronger effect = lower value 1.02 | S. cerevisiae deletion strains, locus YLR262C, strain YPT6, stronger effect = lower value 0.971 | S. cerevisiae deletion strains, locus YLR268W, strain sec22, stronger effect = lower value 0.963 | S. cerevisiae deletion strains, locus YLR320W, strain mms22, stronger effect = lower value 1.05 | S. cerevisiae deletion strains, locus YLR330W, strain CHS5, stronger effect = lower value 0.985 | S. cerevisiae deletion strains, locus YLR342W, strain FKS1 (second series), stronger effect = lower value 0.98 | S. cerevisiae deletion strains, locus YLR342W, strain FKS1, stronger effect = lower value 1.01 | S. cerevisiae deletion strains, locus YLR357W, strain rsc2, stronger effect = lower value 1.01 | S. cerevisiae deletion strains, locus YLR370C, strain arc18, stronger effect = lower value 0.976 | S. cerevisiae deletion strains, locus YLR371W, strain rom2, stronger effect = lower value 0.964 | S. cerevisiae deletion strains, locus YLR384C, strain iki3, stronger effect = lower value 1.01 | S. cerevisiae deletion strains, locus YLR418C, strain cdc73, stronger effect = lower value 0.964 | S. cerevisiae deletion strains, locus YML016C, strain PPZ1, stronger effect = lower value 0.988 | S. cerevisiae deletion strains, locus YML032C, strain rad52, stronger effect = lower value 0.973 | S. cerevisiae deletion strains, locus YML120C, strain ndi1, stronger effect = lower value 0.986 | S. cerevisiae deletion strains, locus YML124C, strain tub3, stronger effect = lower value 0.983 | S. cerevisiae deletion strains, locus YMR058W, strain fet3, stronger effect = lower value 1.02 | S. cerevisiae deletion strains, locus YMR078C, strain ctf18, stronger effect = lower value 1.01 | S. cerevisiae deletion strains, locus YMR125W, strain sto1, stronger effect = lower value 0.968 | S. cerevisiae deletion strains, locus YMR129W, stronger effect = lower value 1 | S. cerevisiae deletion strains, locus YMR205C, strain PFK2, stronger effect = lower value 1.01 | S. cerevisiae deletion strains, locus YMR223W, strain ubp8, stronger effect = lower value 1.01 | S. cerevisiae deletion strains, locus YMR231W, strain pep5, stronger effect = lower value 1 | S. cerevisiae deletion strains, locus YMR307W, strain GAS1, stronger effect = lower value 1.02 | S. cerevisiae deletion strains, locus YNL067W, strain RPL9B, stronger effect = lower value 1.01 | S. cerevisiae deletion strains, locus YNL071W, strain lat1, stronger effect = lower value 0.995 | S. cerevisiae deletion strains, locus YNL153C, strain GIM3, stronger effect = lower value 1 | S. cerevisiae deletion strains, locus YNL183C, strain NPR1, stronger effect = lower value 0.975 | S. cerevisiae deletion strains, locus YNL209W, strain ssb2, stronger effect = lower value 0.994 | S. cerevisiae deletion strains, locus YNL233W, strain BNI4, stronger effect = lower value 0.987 | S. cerevisiae deletion strains, locus YNL248C, strain rpa49, stronger effect = lower value 1.08 | S. cerevisiae deletion strains, locus YNL250W, strain rad50, stronger effect = lower value 0.98 | S. cerevisiae deletion strains, locus YNL271C, strain bni1, stronger effect = lower value 0.975 | S. cerevisiae deletion strains, locus YNL298W, strain CLA4, stronger effect = lower value 0.98 | S. cerevisiae deletion strains, locus YNL307C, strain MCK1, stronger effect = lower value 0.973 | S. cerevisiae deletion strains, locus YNL322C, strain KRE1 (second series), stronger effect = lower value 0.993 | S. cerevisiae deletion strains, locus YNL322C, strain KRE1, stronger effect = lower value 0.987 | S. cerevisiae deletion strains, locus YNR049C, strain mso1, stronger effect = lower value 1.03 | S. cerevisiae deletion strains, locus YNR052C, strain pop2, stronger effect = lower value 0.997 | S. cerevisiae deletion strains, locus YOL012C, strain htz1 0.98 | S. cerevisiae deletion strains, locus YOL147C, strain pex11, stronger effect = lower value 0.978 | S. cerevisiae deletion strains, locus YOR001W, strain rrp6, stronger effect = lower value 1.04 | S. cerevisiae deletion strains, locus YOR061W, strain CKA2, stronger effect = lower value 0.979 | S. cerevisiae deletion strains, locus YOR069W, strain VPS5, stronger effect = lower value 0.978 | S. cerevisiae deletion strains, locus YOR070C, strain gyp1, stronger effect = lower value 1.02 | S. cerevisiae deletion strains, locus YOR080W, strain dia2, stronger effect = lower value 1.01 | S. cerevisiae deletion strains, locus YOR083W, strain WHI5, stronger effect = lower value 0.974 | S. cerevisiae deletion strains, locus YOR106W, strain vam3, stronger effect = lower value 0.966 | S. cerevisiae deletion strains, locus YOR136W, strain idh2, stronger effect = lower value 0.958 | S. cerevisiae deletion strains, locus YOR144C, strain elg1, stronger effect = lower value 0.98 | S. cerevisiae deletion strains, locus YOR184W, strain ser1, stronger effect = lower value 1 | S. cerevisiae deletion strains, locus YOR231W, strain MKK1, stronger effect = lower value 1.05 | S. cerevisiae deletion strains, locus YOR265W, strain rbl2, stronger effect = lower value 1.01 | S. cerevisiae deletion strains, locus YOR270C, strain vph1, stronger effect = lower value 1.06 | S. cerevisiae deletion strains, locus YOR290C, strain snf2, stronger effect = lower value 0.961 | S. cerevisiae deletion strains, locus YOR316C, strain cot1, stronger effect = lower value 0.969 | S. cerevisiae deletion strains, locus YPL051W, strain arl3, stronger effect = lower value 1.03 | S. cerevisiae deletion strains, locus YPL078C, strain atp4, stronger effect = lower value 0.968 | S. cerevisiae deletion strains, locus YPL106C, strain sse1, stronger effect = lower value 1 | S. cerevisiae deletion strains, locus YPL240C, strain hsp82, stronger effect = lower value 1.01 | S. cerevisiae deletion strains, locus YPL241C, strain CIN2, stronger effect = lower value 0.994 | S. cerevisiae deletion strains, locus YPL256C, strain CLN2, stronger effect = lower value 1 | S. cerevisiae deletion strains, locus YPR119W, strain clb2, stronger effect = lower value 0.989 | S. cerevisiae deletion strains, locus YPR141C, strain kar3, stronger effect = lower value 0.968 | S. cerevisiae deletion strains, locus YPR163C, strain tif3, stronger effect = lower value 0.982 | S. cerevisiae deletion strains, locus YPR167C, strain met16, stronger effect = lower value 0.979 | S. cerevisiae deletion strains, strain wtn01, stronger effect = lower value 0.955 | S. cerevisiae strains, strain wild type, stronger effect = lower value 0.993
